# Bioassay records from PubChem BioAssay.
# D1 antag: Antagonist of Human D 1 Dopamine Receptor: qHTS; activity change, negative = inhibition, % at 10 µM; AID 504652, 2011; D(1A) dopamine receptor (Homo sapiens), P21728; actives 3.2% (n = 360,000); HEK293 TREx D1 cells, calcium flux, dopamine EC80; active compounds read low; in the data active means activity change below about -30%; further: on the % scale 0 is the no-effect control and ±100 the full control effect
#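 Kinetic fluorescence of a calcium dye serves as the read-out. D1-expressing Hek293 Trex cells, induced overnight at 30 C, are exposed to compound for 180 s before an EC80 dopamine addition, then read 180 s further.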
# D1 agonist: Allosteric Agonists of the Human D1 Dopamine Receptor: qHTS. actives 1% (n = 360,000). HEK293 T-REx D1 cells, calcium flux, agonist mode. activation, % at 2 µM. D(1A) dopamine receptor (Homo sapiens), P21728; in the data active means activation above about 30%; further: 0% is about no effect
#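 Agonism was scored from calcium flux recorded over 180 s (1 read/s) after pintool compound addition, following a 10-cycle baseline. Cells were inducible force-coupled HEK293 TREx D1, plated overnight at 30 C and loaded with no-wash calcium dye.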
# TRPV1 agonist: HTS Assay for Compounds that Act as Agonists of the Vanilloid Receptor 1 | TRPV1-expressing cells, Fluo-8 calcium influx, agonist mode | activation, % at 8.33 µM | actives 0.19% (n = 320,000); in the data active means activation above about 80%; inconclusive means between about 30% and that limit; further: 0% is about no effect
# Target sequence (Q8NER1 whole entry, looked up): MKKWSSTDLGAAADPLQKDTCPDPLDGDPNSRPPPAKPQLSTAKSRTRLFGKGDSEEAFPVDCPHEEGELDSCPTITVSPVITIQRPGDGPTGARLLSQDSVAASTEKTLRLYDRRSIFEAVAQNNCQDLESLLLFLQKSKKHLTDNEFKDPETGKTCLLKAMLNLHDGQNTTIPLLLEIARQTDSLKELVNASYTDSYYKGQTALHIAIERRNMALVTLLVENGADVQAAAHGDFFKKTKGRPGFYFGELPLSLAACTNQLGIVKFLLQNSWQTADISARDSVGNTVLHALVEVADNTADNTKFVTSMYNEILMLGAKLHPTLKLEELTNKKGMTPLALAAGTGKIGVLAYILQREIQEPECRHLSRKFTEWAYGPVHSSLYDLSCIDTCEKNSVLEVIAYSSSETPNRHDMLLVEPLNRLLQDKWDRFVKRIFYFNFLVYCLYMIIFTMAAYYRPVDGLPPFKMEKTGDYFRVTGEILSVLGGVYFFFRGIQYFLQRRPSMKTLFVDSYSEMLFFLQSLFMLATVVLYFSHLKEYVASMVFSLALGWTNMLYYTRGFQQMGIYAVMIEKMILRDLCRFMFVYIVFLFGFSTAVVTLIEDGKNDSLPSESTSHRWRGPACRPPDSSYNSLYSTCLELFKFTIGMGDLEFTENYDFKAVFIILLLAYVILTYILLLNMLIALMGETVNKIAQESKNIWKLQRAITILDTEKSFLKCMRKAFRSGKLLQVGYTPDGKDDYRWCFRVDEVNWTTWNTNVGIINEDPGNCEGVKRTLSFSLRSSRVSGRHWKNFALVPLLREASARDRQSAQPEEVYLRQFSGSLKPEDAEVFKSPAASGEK
#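 Cells expressing TRPV1 were dye-loaded with Fluo-8 and read kinetically: 10 s baseline, 3 min after compound (agonist portion), then 2 min after EC20 capsaicin (allosteric enhancer portion). Calcium-bound dye fluorescence at 480/520 nm.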
# D1 potentiator: Potentiators of Human D1 Dopamine Receptor: qHTS; HEK293 TREx D1 cells, calcium flux, dopamine EC20 potentiation; actives 0.036% (n = 360,000); D(1A) dopamine receptor (Homo sapiens), P21728; potentiation, % at 10 µM; in the data active means potentiation above about 30%; further: 0% is about no effect
# TRPV1 PAM: HTS Assay for Compounds that Act as Potentiators of the Vanilloid Receptor 1; Transient receptor potential cation channel subfamily V member 1 (Homo sapiens), Q8NER1; TRPV1-expressing cells, Fluo-8 calcium influx, capsaicin EC20 potentiation; potentiation, % at 8.33 µM; actives 0.02% (n = 320,000); in the data active means potentiation above about 80%; inconclusive means between about 30% and that limit; further: 0% is about no effect
#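 TRPV1-expressing cells were cultured overnight at 35.5C and loaded with Fluo-8 calcium dye for 40 to 90 min at room temperature. After a 10 s baseline, compound was added and calcium influx was read kinetically for 3 min (ex 480/em 520 nm).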
# An asterisk follows results filed as active; u = inconclusive; x = no result given. A selection: hits, their analogues and other compounds. The true share with any hit is near 4.2%.
SMILES,D1 antag,D1 agonist,TRPV1 agonist,D1 potentiator,TRPV1 PAM
Cc1cccc(CNC(=O)C2CCN(c3nnc(-n4c(C)ccc4C)s3)CC2)c1,4,-3,x,-1,x
COc1ccccc1NS(=O)(=O)c1cc(C(=O)NCC(c2ccco2)N2CCCCC2)ccc1C (stereo not given),2,-2,0,-2,10
Cc1ccc(C2=NN(C(=O)CCCC(=O)O)C(c3ccco3)C2)cc1 (stereo not given),-13,74*,3,-3,3
C=CCNCCOCCOc1ccc(Cl)cc1C(C)(C)C,6,17,-1,-2,3
CCCC12CN3CC(CCC)(CN(C1)C3c1ccccc1)C2=O (stereo not given),-2,1,x,1,x
COC(=O)c1ccccc1NC(=O)C1=C(C)C(=O)OC12CCC(C)CC2 (stereo not given),-1,1,x,-3,x
O=[N+]([O-])c1cc(C(F)(F)F)cc([N+](=O)[O-])c1NCCNC(=S)Nc1ccc(Cl)c(Cl)c1,-32*,11,0,0,1
CCc1ccc(C2c3c(oc4ccc(F)cc4c3=O)C(=O)N2c2nc(C)c(C(=O)OC)s2)cc1 (stereo not given),-69*,0,x,-10,x
CCN1CCN(S(=O)(=O)c2ccc(Cl)c(C(=O)N(CC)CC(=O)Nc3ccc(OC)cc3)c2)CC1,-12,8,-1,-7,-1
CCOC(=O)c1sc(NC(=O)/C=C/c2cnn(CC)c2C)c(C(=O)OCC)c1C,-60*,7,2,-4,14
Cc1ccc2c(C)nc(NC3=NCN(CCc4ccccc4)CN3)nc2c1,-43*,5,-1,-5,8
CCN(CC)S(=O)(=O)c1ccc(C(=O)Nc2nc3c(Cl)cc(Cl)cc3s2)cc1,10,3,x,-2,x
Cc1ccc(C)c(S(=O)(=O)c2nnn3c2nc(NC(C)C)c2sccc23)c1,-60*,1,x,-7,x
CCc1ccc(S(=O)(=O)c2nnn3c2nc(NCCNC(C)=O)c2cc(Cl)ccc23)cc1,31,1,x,-4,x
CCC(C)C(NC(=O)c1ccccc1)C(=O)Nc1ccc(S(=O)(=O)Nc2cc(C)nc(C)n2)cc1 (stereo not given),-59*,0,-1,-1,1
CCOc1ccc(Nc2nn(-c3ccc(OC(F)(F)F)cc3)nc2C(C)=O)cc1,-3,0,x,0,x
CC(C)(O)CC[C@@H](O)[C@](C)(O)C1CC[C@@]2(O)C3=CC(=O)[C@]4(O)C[C@@H](O)[C@@H](O)C[C@]4(C)C3CC[C@]12C (stereo not given in full),-33*,1,-1,6,-29
O=c1cc(CSc2n[nH]c(-c3ccccc3)n2)[nH]c2ccccc12,-20,-1,x,-1,x
CCCNc1c(NS(=O)(=O)c2ccc(Cl)s2)c(=O)oc2ccccc12,-3,2,18,-7,-14
CCOc1ccc(-n2cc(-c3ccccc3)c3c(=O)[nH]cnc32)cc1,-68*,1,6,-9,6
O=C(Nc1ccccc1C(=O)Nc1ccccn1)c1cc(F)c(F)cc1Cl,-31*,7,12,-1,-4
CCn1cc(C(=O)N2CCN(c3cc(Cl)ccc3C)CC2)c(=O)c2cc(S(=O)(=O)N3CCOCC3)ccc21,-6,1,x,-3,x
CC(=O)c1c(O)cc(O)c(C(C)=O)c1O,-45*,3,-2,-7,-10
CC(C)(NC(=O)c1cc(Cl)c2ccccc2c1O)C(=O)O,-30*,0,5,0,-13
CC(C)C(=O)Nc1cccc(NC(=O)c2cc3ccccc3o2)c1,-30*,0,6,-9,0
SMILES,D1 antag,D1 agonist,TRPV1 agonist,D1 potentiator,TRPV1 PAM
O=c1cc(O)sc2ccccc12,-22,40*,-1,-8,4
OC(CN1CCCCC1)Cn1c2ccccc2c2cc(Br)ccc21 (stereo not given),-63*,45*,11,-5,-4
CN(C)c1ccc(N=C/C=C2/N(C)c3ccccc3C2(C)C)cc1,-30*,22,0,-12,-2
CCOc1ccccc1C1CC(=O)Nc2c1c(=O)n(C)c1ncnn21 (stereo not given),-14,-1,x,-4,x
COc1ccccc1/C=c1\sc2nc(-c3ccccc3OC)nn2c1=O,-36*,1,-6,-1,u
CCN1CCN(CCCNC(=O)c2ccc3nc(Cc4ccc(OC)cc4)oc3c2)CC1,-1,5,x,0,x
Cc1ccc2oc(=O)c3cc(C(=O)Nc4ccc(F)cc4F)sc3c2c1,3,0,x,2,x
O=C(NCc1cccc(Cl)c1)c1cccn1-c1nnc(N2CCCC2)s1,0,2,x,-3,x
COC(=O)c1ccc2c(c1)C(=O)/C(=C/c1ccc(O)cc1)O2,2,88*,21,-4,-16
CSC(=NCc1ccco1)NC#N,-34*,1,3,-14,3
COC/C=C/c1cc(F)c(S(=O)(=O)N2CCN(S(=O)(=O)c3ccc4c(c3)OCCO4)CC2)cc1F,5,1,x,5,x
O=C(COc1ccc(Cl)cc1)N1CCN(C(=O)c2cccs2)CC1,-61*,6,11,-2,-10
COC(=O)c1sc2cc([N+](=O)[O-])cc(SCC(C)C)c2c1N,-4,91*,2,9,4
COC(=O)C1=C(C)NC(=O)CC1c1ccccc1F (stereo not given),-18,0,-2,-7,6
COc1ccc(S(=O)(=O)NCc2cccnc2)cc1,11,2,-1,-3,1
CN1CCN(c2ccc(NC(=O)c3ccc(-c4ccccc4F)o3)cc2)CC1,-96*,5,11,-19,-17
O=C(/C=C/c1cn(-c2ccccc2)nc1-c1ccccc1)Nc1ccc(C(=O)O)cc1,13,0,26,0,-5
COc1ccccc1CNC(=O)c1c(O)nc2c(C)cccn2c1=O,6,1,x,-2,x
Cc1cc(C)nc(/N=C(\N)Nc2ccc(CC(=O)OC(C)C)cc2)n1,-50*,24,1,3,-8
COc1ccc(NS(=O)(=O)c2ccc3c(c2)OCCO3)cc1OC,-22,15,1,0,7
CCC(=O)N1CCCc2cc(S(=O)(=O)N3CCC(C(=O)Nc4ccc(F)c(F)c4)CC3)ccc21,-32*,1,x,-7,x
CCN1CCN(CCCNC(=O)c2ccc3nc(Cc4ccccc4)oc3c2)CC1,-18,7,x,-2,x
Cc1cc(NC(=O)Cn2c(=O)oc3cc(S(=O)(=O)N4CCCC4)ccc32)ccc1Br,13,4,x,-1,x
Cc1cc(C)cc(N=c2c([N+](=O)[O-])nn(-c3ccc(Cl)cc3)n2O)c1,1,0,-1,-1,10
O=c1cc(CSc2ccccc2)[nH]c2ccc(F)cc12,-16,18,x,-4,x
